Experimental data from PubChem BioAssay.
Activity calls are given as the source filed them. Unless noted, no rule for the calls is given here.

What was measured:
[1] = compound effects on lung adenocarcinoma cell viability – A549, calcein-AM fluorescence, 48 h, basal, profiling panel (AID 1162); details: higher = more signal; also: test concentration not given here
[2] = compound effects on differentiated 3T3-L1 adipocyte viability – cell-based, 3T3-L1 adipocytes, calcein-AM fluorescence, 48 h, basal, profiling panel (AID 1163); details: 3T3-L1 adipocytes viability, higher = more signal; also: test concentration not given here
[3] = compound effects on hepatocellular carcinoma cell viability – HepG2, calcein-AM fluorescence, 48 h, basal, profiling panel (AID 1164); details: higher = more signal; also: test concentration not given here
[4] = compound effects on multiple myeloma cell viability – MM1S, calcein-AM fluorescence, 48 h, basal, profiling panel (AID 1165); details: higher = more signal;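 also: viability of MM1S multiple myeloma cells under basal unstimulated conditions; test concentration not given here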
[5] = calcein-AM signal in unstimulated myeloma cells – cell-based, calcein-AM fluorescence, 48 h, PK04 Diversity Set, profiling panel (AID 1166); details: RPMI8226 myeloma viability, higher = more signal;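 also: cells grown under basal conditions without added stimulus; test concentration not given here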
[6] = JC-1 mitochondrial signal, unstimulated HepG2 cells – cell-based, JC-1 fluorescence, 24 h, 100 nL compound, profiling panel (AID 1167); details: HepG2 mitochondrial potential, higher = more signal; also: test concentration not given here
[7] = JC-1 mitochondrial signal, unstimulated adipocytes – cell-based, JC-1 fluorescence, 3T3-L1 adipocytes, 24 h, 100 nL compound, profiling panel (AID 1168); details: JC-1 mitochondrial fluorescence, higher = more signal, called active from +8 up or from −8 down; also: test concentration not given here
[8] = JC-1 mitochondrial signal, unstimulated myeloma cells – cell-based, JC-1 fluorescence, RPMI8226, 24 h, 100 nL compound, profiling panel (AID 1169); details: JC-1 mitochondrial potential fluorescence, higher = more signal; also: test concentration not given here
[9] = JC-1 mitochondrial signal, unstimulated MM1S myeloma – cell-based, JC-1 fluorescence, 24 h, 100 nL compound, profiling panel (AID 1170); details: MM1S mitochondrial potential, higher = more signal; also: test concentration not given here
[10] = resazurin metabolic signal in A549 cells – cell-based, resazurin fluorescence, 24 h, PK04 Diversity Set, profiling panel (AID 1171); details: A549 viability, higher = more signal, called active from +8 up or from −8 down; also: test concentration not given here
[11] = resazurin metabolic signal in HepG2 cells – cell-based, resazurin fluorescence, 24 h, PK04 Diversity Set, profiling panel (AID 1172); details: HepG2 viability, higher = more signal; also: test concentration not given here
[12] = budding yeast growth changes without added modifier – OD600, strain BY4716, 24 h, basal condition, primary screen (AID 1173); details: S. cerevisiae BY4716 growth, OD600, 24 h; higher = more signal, called active from +8 up or from −8 down
[13] = viability profiling in MM1S myeloma cells – cell-based, resazurin fluorescence, basal, 24 h, PK04 Diversity Set, profiling panel (AID 1174); details: higher = more signal, called active from +8 up or from −8 down; also: test concentration not given here
[14] = biological target: Dihydroorotate dehydrogenase (quinone), mitochondrial (Plasmodium falciparum (isolate 3D7)) (UniProt Q08210); assay: inhibition of P. falciparum DHODH – biochemical, C-terminal His tag, absorbance 600 nm, primary screen (AID 1175); details: PfDHODH enzyme, DCIP absorbance 600 nm; higher = more signal, called active from +8 up or from −8 down;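 also: recombinant parasite enzyme with a five histidine tag at its C terminus; test concentration not given here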
Sequence of Dihydroorotate dehydrogenase (quinone), mitochondrial (Plasmodium falciparum (isolate 3D7)) (Q08210 whole entry, looked up): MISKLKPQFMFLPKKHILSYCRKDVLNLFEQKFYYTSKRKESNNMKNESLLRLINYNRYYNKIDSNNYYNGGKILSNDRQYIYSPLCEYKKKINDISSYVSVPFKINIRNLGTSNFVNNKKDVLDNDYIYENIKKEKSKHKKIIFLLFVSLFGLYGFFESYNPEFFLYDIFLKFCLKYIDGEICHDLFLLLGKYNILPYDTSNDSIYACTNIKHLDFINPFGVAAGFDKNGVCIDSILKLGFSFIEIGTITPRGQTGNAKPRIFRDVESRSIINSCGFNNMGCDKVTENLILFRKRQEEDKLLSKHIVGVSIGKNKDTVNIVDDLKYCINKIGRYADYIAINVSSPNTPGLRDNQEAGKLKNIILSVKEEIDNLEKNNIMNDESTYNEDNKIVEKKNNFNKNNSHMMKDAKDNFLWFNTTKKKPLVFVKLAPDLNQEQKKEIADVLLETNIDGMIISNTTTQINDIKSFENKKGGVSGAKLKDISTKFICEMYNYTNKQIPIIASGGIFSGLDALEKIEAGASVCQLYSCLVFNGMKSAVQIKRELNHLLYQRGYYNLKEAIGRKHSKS

[15] = inhibition of PAO1 biofilm formation – strain PAO1, LB-PBS medium, absorbance 600 nm, primary screen (AID 1176); also: test concentration not given here; details: P. aeruginosa PAO1 growth/biofilm, A600, 12 h; higher = more signal
[16] = growth modulation of vineyard yeast isolate – strain RM11-1a, OD600, basal, 24 h, primary screen (AID 1177);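 also: cultures grown under basal conditions with no added stressor; test concentration not given here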; details: S. cerevisiae RM11-1a growth, OD600, 24 h; higher = more signal, called active from +8 up or from −8 down
[17] = growth of efflux-deficient E. coli DRC39 – strain DRC39, OD650, 24 h, E. coli filamentation inducers, primary screen (AID 1178);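 also: growth measured as culture turbidity by optical density at 650 nm; test concentration not given here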; details: E. coli DRC39 acrAB, higher = more signal, called active from +8 up or from −8 down
[18] = growth of efflux-deficient E. coli DRC39 – strain DRC39, OD650, 48 h, E. coli filamentation inducers, primary screen (AID 1179);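 also: screen aims at cell division blockers that make cells filament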; details: E. coli DRC39 delta-acrAB growth, higher = more signal, called active from +8 up or from −8 down
[19] = viability profiling in RPMI8226 myeloma cells – cell-based, resazurin fluorescence, basal, 24 h, PK04 Diversity Set, profiling panel (AID 1180); details: higher = more signal;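 also: RPMI8826 multiple myeloma cell line at 5000 cells per well; test concentration not given here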
[20] = biological target: E3 ubiquitin-protein ligase XIAP (Homo sapiens) (UniProt P98170); assay: small molecules binding XIAP protein – biophysical, small-molecule microarray, fluorescence 635 nm, primary screen (AID 1181); details: higher = more signal;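 also: score merges 667 nm emission and signal to noise over triplicate slides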
Sequence of E3 ubiquitin-protein ligase XIAP (Homo sapiens) (P98170 whole entry, looked up): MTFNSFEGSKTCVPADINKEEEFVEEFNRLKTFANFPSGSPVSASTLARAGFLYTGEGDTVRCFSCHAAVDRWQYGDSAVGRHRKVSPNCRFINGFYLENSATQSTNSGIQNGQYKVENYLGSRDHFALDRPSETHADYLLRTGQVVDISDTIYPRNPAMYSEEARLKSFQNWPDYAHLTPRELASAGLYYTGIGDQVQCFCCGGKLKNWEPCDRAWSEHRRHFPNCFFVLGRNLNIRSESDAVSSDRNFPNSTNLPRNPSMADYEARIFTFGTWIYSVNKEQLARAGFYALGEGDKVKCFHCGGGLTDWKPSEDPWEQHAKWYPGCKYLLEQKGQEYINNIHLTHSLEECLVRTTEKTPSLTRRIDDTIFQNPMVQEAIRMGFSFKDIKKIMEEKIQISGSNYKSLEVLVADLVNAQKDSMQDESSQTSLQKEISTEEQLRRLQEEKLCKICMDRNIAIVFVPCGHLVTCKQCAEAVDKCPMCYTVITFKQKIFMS

Compound	z-score [1]	z-score [2]	z-score [3]	z-score [4]	z-score [5]	z-score [6]	z-score [7]	z-score [8]	z-score [9]	z-score [10]	z-score [11]	z-score [12]	z-score [13]	composite z-score [14]	z-score [15]	z-score [16]	z-score [17]	z-score [18]	z-score [19]	composite z-score [20]
COC(=O)[C@H](Cc1ccccc1)N1CC(/C=C/C2CC2)=C[C@H]1[C@H](O)Cc1ccccc1	0.13	-0.0604	-0.551	-3.38	-3.98	-2.09	0.128 (inactive)	-1.19	-3.06	-0.395 (inactive)	-0.57	-2.67 (inactive)	-3.01 (inactive)	-0.258 (inactive)	0.188 (inactive)	-0.55 (inactive)	-0.0993 (inactive)	-0.0274 (inactive)	-2.71	-0.102
COC(=O)C1=CC(CCCO)=CC(C2CC2)N(C)C=C1C(=O)OC (stereo not given)	2.6	0.435	1.45	0.828	2.02	0.63	-0.757 (inactive)	-0.225	-1.27	-0.951 (inactive)	0.421	-0.589 (inactive)	-0.463 (inactive)	-1.43 (inactive)	0.82 (inactive)	-1.09 (inactive)	1.04 (inactive)	1.58 (inactive)	-0.0242	0.0054
CO[C@H]1O[C@H](CO)[C@@H](OC(=O)Nc2ccccc2-c2ccccc2)[C@H](OC(=O)Nc2ccc3c(c2)OCO3)[C@H]1OC(=O)Nc1ccc2c(c1)OCO2	0.673	-0.31	-0.521	-1.02	-2.75	0.844	1.48 (inactive)	-1.01	0.823	0.262 (inactive)	-0.396	1.66 (inactive)	-0.262 (inactive)	-0.763 (inactive)	3.65 (inactive)	2.5 (inactive)	1.2 (inactive)	0.0265 (inactive)	-0.564	0.25
Cc1ccc(S[C@]2(C(=O)O)CC(=O)N(C3Cc4ccccc4C3)[C@@H]2c2ccc(CO)cc2)cc1	-0.197	0.729	-0.574	-0.428	-2.56	0.125	-0.58 (inactive)	0.522	0.353	-0.831 (inactive)	-0.684	-0.528 (inactive)	-0.444 (inactive)	-1.03 (inactive)	1.15 (inactive)	-0.157 (inactive)	-0.185 (inactive)	-0.108 (inactive)	-0.396	-0.205
COC(=O)C(CC#Cc1ccc2c(c1)[C@]1(C(=O)N2)[C@H](C(=O)N2CCN(c3ncccn3)CC2)[C@H]2C(=O)O[C@H](c3ccccc3)[C@H](c3ccccc3)N2[C@@H]1c1ccc(OCCO)cc1)C(=O)OC	-0.0572	-0.609	1.09	0.607	0.363	-0.612	0.895 (inactive)	-0.933	-1.44	-0.178 (inactive)	-0.589	1.78 (inactive)	-1.45 (inactive)	-8.4 (active)	3.59 (inactive)	3.84 (inactive)	0.475 (inactive)	1.05 (inactive)	-0.126	-0.039
C=C(/C(=C/C[C@H](OC(C)=O)c1cccc(OCCO)c1)c1cnc2ccccc2c1)C(C)C	0.336	0.811	0.0181	-0.861	0.0738	1.28	0.224 (inactive)	0.649	-0.105	0.236 (inactive)	-0.196	0.644 (inactive)	-0.0992 (inactive)	-5.52 (inactive)	-0.0099 (inactive)	1.51 (inactive)	0.636 (inactive)	0.363 (inactive)	0.573	-0.0773
CC(C)OC(=O)C=C1C[C@@H](c2ccc(C(F)(F)F)cc2)O[C@@H](c2ccc(C(F)(F)F)cc2)O1	0.944	-0.168	0.114	-2.49	-1.51	-0.393	0.958 (inactive)	-0.478	-1.02	0.452 (inactive)	0.54	-5.34 (inactive)	0.533 (inactive)	-1.4 (inactive)	0.257 (inactive)	-1.93 (inactive)	0.2 (inactive)	1.41 (inactive)	0.0779	0.371
COc1ccc([Si](C)(C)[C@H]2[C@H](CC(=O)N(CCO)Cc3ccccc3)O[C@@]3(C(=O)N(Cc4cccc(N5CCOC5=O)c4)c4ccccc43)[C@@H]2C)cc1	-1.49	0.836	-2.16	-1.79	-4.29	0.917	-0.606 (inactive)	-1.16	-1.56	-3.44 (inactive)	-2.5	0.181 (inactive)	-3.55 (inactive)	0.966 (inactive)	1.28 (inactive)	2.36 (inactive)	-0.566 (inactive)	-0.639 (inactive)	-3.7	-0.0562
COCC1=C2[C@@H](CCc3ccccc3)OB(O)C[C@@H]2[C@@H]2C(=O)C=CC(=O)[C@@H]2C1	0.144	-0.147	-0.165	-3.4	-3.63	-3.14	-2.12 (inactive)	-0.654	-2.55	-0.648 (inactive)	-1.15	-5.61 (inactive)	-0.997 (inactive)	-4.14 (inactive)	0.106 (inactive)	-0.143 (inactive)	-0.244 (inactive)	0.0271 (inactive)	-0.878	0.906
